Results reported in PubChem BioAssay (Tox21).
Results filed as inconclusive are left out. Values without a mark were called inactive. The call rests on the fitted dose curve; in most records, active means well fitted cell-killing curve with a large enough effect in the repeat runs; inconclusive means weak or mixed curves, or effect the other way; inactive means no such curve, though single readings can be large or run the other way.

test: qHTS assay to identify small molecule agonists of the estrogen receptor alpha (ER-alpha) signaling pathway in the presence of an antagonist - cell viability counter screen (AID 1259386); details: VM7Luc4E2 viability, CellTiter-Fluor fluorescence, 22 h; series mostly up to 92.4 µM; activity change, negative = cytotoxicity: at the top concentration; further: nearly all actives have a fitted effect of over 30% in size
How it was run: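 VM7Luc4E2 cells (endogenous full-length ER-alpha, 4×ERE-luciferase) were held 5 days in phenol red-free medium with 10% charcoal-stripped FBS, plated, then given 10.0nM ICI-182,780 and compounds at 15 concentrations for 22hr at 37C; viability read by CellTiter-Fluor fluorescence.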
On the % scale 0 is the no-effect control and ±100 the full control effect.

| Compound | activity change, negative = cytotoxicity |
| --- | --- |
| CCCCCCCCCCCCCCCC(=O)OC | -0.526% [at 19 µM] |
| N[C@H]1C(O)O[C@H](CO)[C@@H](O)[C@@H]1O (some centres not stated) | -0.737% [at 42.5 µM] |
| C=C(C)C(=O)OCCOC1CC2CC1C1C=CCC21 (configuration not stated) | 2.32% |
| C=COCCCCO | -3.57% |
| COC(=O)c1ccc(C(=O)O)cc1 | -3.02% |
| COC(=O)c1cc(Cl)c(NC(C)=O)cc1OC | 4.12% [at 42.5 µM] |
| COC(=O)/C=C(\C)CCC=C(C)C | 1.31% |
| CCO[Si](CC(C)C)(OCC)OCC | -1.34% |
| CC(C)C(C)C | 0.808% |
| CC1(C)S[C@@H]2[C@H](NC(=O)Cc3ccccc3)C(=O)N2[C@H]1C(=O)O (tested in a mixture with another compound) | 0.531% [at 42.5 µM] |
| CCOC(=O)CN1CCCC1=O | 4.97% [at 42.5 µM] |
| CC[N+](C)(CC)CC | -0.736% |
| BrCCOc1ccccc1 | 1.1% |
| CCCCC(CC)COC(=O)CC#N (configuration not stated) | 0.0905% |
| Cc1ccc2cccnc2c1 | 1.37% |
| CCCCCCCCCCCCCCCCN(C)C | 0.513% [at 8.39 µM] |
| O=S(=O)(O)c1cc(I)c(O)c2ncccc12 | -1.83% [at 42.5 µM] |
| CCC(C)c1nccnc1OC (configuration not stated) | 6.76% |
| CCCCC(O)/C=C(C)/C=C/C=C/C(=O)N1CCCC1=O (configuration not stated) | -0.73% [at 42.5 µM] |
| Clc1cc(Cl)c(Cl)c(Cl)c1Cl | 2.85% |
| CC(C)OCCO | 1.57% |
| COc1ccc(Cl)cc1C | 0.791% |
| O=Cc1ccccc1S(=O)(=O)O | 0.0457% |
| O=c1[nH]c(=O)c2cn[nH]c2[nH]1 | -6.86% |
| CC(C)(C)c1ccc(C(=O)CCCCl)cc1 | 0.177% [at 42.5 µM] |
| O=C(O)Cc1c(Cl)ccc(Cl)c1Cl | 2.28% |
| CC(C)(C)NCC(O)COc1cccc2c1CCC(=O)N2 (configuration not stated) | 1.81% [at 42.5 µM] |
